Hit rate of the full screen: of about 5,500 compounds, about 2,000 (36%) were called active. Inconclusive results (about 18%) are left out. Cut-off read from the data, not from the text of the source: active = normalized growth mostly below about 0.91 (no sharp cut-off); inconclusive = no clear call, values can overlap the other calls; inactive = mostly above about 0.92. The list shows a part of the results.
Assay: chemical genetic growth profiling, strain panel (AID 1159580);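 note: tested at 20 µM; growth read once vehicle control cultures reached saturation at 30 °C; 1 = growth at the plate median or of vehicle wells; lower values mean less growth of the strain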
Conditions: S. cerevisiae deletion strains, growth OD

Measured: normalized growth

CC(SCc1ccccc1)C(=O)O (centres undefined)
inactive: locus YAL013W, strain DEP1, stronger effect = lower value 0.971 | locus YBR229C, strain ROT2, stronger effect = lower value 0.965 | locus YCL061C, strain MRC1, stronger effect = lower value 0.997 | locus YDL101C, strain DUN1, stronger effect = lower value 1 | locus YDL134C, strain PPH21, stronger effect = lower value 1 | locus YDR150W, strain NUM1, stronger effect = lower value 0.91 | locus YEL061C, strain CIN8, stronger effect = lower value 1.04 | locus YGR078C, strain PAC10, stronger effect = lower value 0.994 | locus YHR030C, strain SLT2, stronger effect = lower value 0.992 | locus YHR087W, strain rtc3, stronger effect = lower value 0.978 | locus YJL187C, strain SWE1, stronger effect = lower value 0.986 | locus YJR043C, strain POL32, stronger effect = lower value 0.981 | locus YJR075W, strain HOC1, stronger effect = lower value 0.965 | locus YKL190W, strain CNB1, stronger effect = lower value 1 | locus YLR039C, strain RIC1, stronger effect = lower value 1.02 | locus YLR058C, strain SHM2 (second series), stronger effect = lower value 0.988 | locus YLR085C, strain ARP6, stronger effect = lower value 1.01 | locus YLR262C, strain YPT6, stronger effect = lower value 1.02 | locus YML094W, strain GIM5, stronger effect = lower value 1.02 | locus YMR219W, strain ESC1, stronger effect = lower value 0.979 | locus YMR263W, strain SAP30, stronger effect = lower value 0.984 | locus YNL153C, strain GIM3, stronger effect = lower value 0.981 | locus YNL298W, strain CLA4 (second series), stronger effect = lower value 1.04 | locus YNL322C, strain KRE1, stronger effect = lower value 0.991 | locus YNR030W, strain Alg12, stronger effect = lower value 1 | locus YOL006C, strain TOP1, stronger effect = lower value 1.02 | locus YPL055C, strain LGE1, stronger effect = lower value 0.856 | locus YPL241C, strain CIN2, stronger effect = lower value 1 | locus YPR135W, strain CTF4, stronger effect = lower value 0.976

Source: PubChem BioAssay AID1159580 (chemical genetic matrix, 2015)
